Assay results reported in ChEMBL document CHEMBL1961873, “Compounds: GSK PKIS; Assays: Nanosyn kinase panel” (2012).

Assays:
[1] = biological target: T1, Inhibitor of nuclear factor kappa-B kinase subunit epsilon (Homo sapiens) (UniProt Q14164); settings: at 1 µM;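 also: reported values are averaged percent inhibition figures against human IKKε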
T1 sequence (whole entry): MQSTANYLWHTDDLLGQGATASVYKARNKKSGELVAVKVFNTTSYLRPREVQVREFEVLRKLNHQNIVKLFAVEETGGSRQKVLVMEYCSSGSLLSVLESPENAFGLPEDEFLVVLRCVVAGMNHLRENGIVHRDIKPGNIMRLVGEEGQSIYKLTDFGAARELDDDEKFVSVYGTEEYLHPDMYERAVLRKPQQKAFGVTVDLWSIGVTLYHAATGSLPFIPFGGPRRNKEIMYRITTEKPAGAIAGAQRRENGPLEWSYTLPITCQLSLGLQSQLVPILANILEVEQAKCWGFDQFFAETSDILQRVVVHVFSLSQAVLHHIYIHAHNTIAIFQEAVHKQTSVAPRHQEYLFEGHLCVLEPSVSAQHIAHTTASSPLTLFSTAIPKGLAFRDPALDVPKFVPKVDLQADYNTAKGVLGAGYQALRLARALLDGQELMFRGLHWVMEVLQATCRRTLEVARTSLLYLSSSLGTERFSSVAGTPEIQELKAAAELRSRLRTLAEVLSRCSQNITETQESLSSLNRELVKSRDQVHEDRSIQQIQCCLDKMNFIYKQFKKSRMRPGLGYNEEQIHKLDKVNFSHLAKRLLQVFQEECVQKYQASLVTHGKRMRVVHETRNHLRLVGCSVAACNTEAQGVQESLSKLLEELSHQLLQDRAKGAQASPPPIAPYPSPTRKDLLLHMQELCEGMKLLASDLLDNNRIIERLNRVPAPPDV

[2] = biological target: T2, Serine/threonine-protein kinase Nek1 (Homo sapiens) (UniProt Q96PY6); settings: at 0.1 µM
T2 sequence (whole entry): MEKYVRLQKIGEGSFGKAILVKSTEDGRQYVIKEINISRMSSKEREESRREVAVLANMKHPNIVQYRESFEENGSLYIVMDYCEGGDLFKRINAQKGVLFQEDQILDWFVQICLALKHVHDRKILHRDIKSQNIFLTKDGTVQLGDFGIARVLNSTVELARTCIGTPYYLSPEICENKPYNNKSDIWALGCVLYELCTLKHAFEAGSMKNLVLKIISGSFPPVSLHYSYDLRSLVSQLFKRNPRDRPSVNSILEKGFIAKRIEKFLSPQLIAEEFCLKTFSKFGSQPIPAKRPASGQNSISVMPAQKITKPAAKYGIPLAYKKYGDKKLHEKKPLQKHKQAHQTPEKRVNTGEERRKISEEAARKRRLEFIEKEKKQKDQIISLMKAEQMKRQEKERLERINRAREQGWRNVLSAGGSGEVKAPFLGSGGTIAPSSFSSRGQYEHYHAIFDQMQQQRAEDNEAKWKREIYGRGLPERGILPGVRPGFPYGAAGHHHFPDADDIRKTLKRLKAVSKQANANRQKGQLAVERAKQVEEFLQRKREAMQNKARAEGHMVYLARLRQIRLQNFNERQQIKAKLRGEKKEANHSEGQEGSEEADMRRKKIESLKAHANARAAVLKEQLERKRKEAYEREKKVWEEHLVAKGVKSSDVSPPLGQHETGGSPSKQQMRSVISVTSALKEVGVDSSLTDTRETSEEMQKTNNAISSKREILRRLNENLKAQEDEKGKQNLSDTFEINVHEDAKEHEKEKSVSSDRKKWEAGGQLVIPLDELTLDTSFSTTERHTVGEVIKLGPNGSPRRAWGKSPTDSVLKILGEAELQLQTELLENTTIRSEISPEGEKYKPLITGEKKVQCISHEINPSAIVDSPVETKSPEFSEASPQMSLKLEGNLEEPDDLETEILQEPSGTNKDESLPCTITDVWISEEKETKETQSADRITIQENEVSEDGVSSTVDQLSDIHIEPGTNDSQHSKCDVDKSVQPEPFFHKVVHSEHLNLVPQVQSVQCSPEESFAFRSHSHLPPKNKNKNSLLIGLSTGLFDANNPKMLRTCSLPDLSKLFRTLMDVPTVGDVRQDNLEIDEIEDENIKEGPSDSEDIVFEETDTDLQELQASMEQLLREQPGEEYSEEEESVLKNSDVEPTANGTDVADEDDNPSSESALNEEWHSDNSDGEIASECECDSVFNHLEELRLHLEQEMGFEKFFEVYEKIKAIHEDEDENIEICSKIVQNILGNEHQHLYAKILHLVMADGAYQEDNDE

[3] = biological target: T2, Serine/threonine-protein kinase Nek1 (Homo sapiens); settings: at 1 µM
[4] = biological target: T3, Serine/threonine-protein kinase Nek2 (Homo sapiens) (UniProt P51955); settings: at 0.1 µM
T3 sequence (whole entry): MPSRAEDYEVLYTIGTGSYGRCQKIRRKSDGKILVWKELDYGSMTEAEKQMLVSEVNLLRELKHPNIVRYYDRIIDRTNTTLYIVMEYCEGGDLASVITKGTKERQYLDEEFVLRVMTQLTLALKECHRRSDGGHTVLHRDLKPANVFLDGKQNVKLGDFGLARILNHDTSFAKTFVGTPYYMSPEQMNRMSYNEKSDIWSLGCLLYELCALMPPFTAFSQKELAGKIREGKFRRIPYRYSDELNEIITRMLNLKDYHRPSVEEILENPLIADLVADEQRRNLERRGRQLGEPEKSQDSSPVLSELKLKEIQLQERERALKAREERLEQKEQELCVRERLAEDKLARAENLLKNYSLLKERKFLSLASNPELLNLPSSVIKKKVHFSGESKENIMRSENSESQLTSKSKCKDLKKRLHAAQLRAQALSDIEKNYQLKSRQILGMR

[5] = biological target: T3, Serine/threonine-protein kinase Nek2 (Homo sapiens); settings: at 1 µM
[6] = biological target: Serine/threonine-protein kinase Nek6 (Homo sapiens) (UniProt Q9HC98); settings: at 0.1 µM
[7] = biological target: Serine/threonine-protein kinase Nek6 (Homo sapiens) (UniProt Q9HC98); settings: at 1 µM
[8] = biological target: Serine/threonine-protein kinase Nek7 (Homo sapiens) (UniProt Q8TDX7); settings: at 0.1 µM
[9] = biological target: Serine/threonine-protein kinase Nek7 (Homo sapiens) (UniProt Q8TDX7); settings: at 1 µM
[10] = biological target: T4, Serine/threonine-protein kinase Nek9 (Homo sapiens) (UniProt Q8TD19); settings: at 0.1 µM
T4 sequence (whole entry): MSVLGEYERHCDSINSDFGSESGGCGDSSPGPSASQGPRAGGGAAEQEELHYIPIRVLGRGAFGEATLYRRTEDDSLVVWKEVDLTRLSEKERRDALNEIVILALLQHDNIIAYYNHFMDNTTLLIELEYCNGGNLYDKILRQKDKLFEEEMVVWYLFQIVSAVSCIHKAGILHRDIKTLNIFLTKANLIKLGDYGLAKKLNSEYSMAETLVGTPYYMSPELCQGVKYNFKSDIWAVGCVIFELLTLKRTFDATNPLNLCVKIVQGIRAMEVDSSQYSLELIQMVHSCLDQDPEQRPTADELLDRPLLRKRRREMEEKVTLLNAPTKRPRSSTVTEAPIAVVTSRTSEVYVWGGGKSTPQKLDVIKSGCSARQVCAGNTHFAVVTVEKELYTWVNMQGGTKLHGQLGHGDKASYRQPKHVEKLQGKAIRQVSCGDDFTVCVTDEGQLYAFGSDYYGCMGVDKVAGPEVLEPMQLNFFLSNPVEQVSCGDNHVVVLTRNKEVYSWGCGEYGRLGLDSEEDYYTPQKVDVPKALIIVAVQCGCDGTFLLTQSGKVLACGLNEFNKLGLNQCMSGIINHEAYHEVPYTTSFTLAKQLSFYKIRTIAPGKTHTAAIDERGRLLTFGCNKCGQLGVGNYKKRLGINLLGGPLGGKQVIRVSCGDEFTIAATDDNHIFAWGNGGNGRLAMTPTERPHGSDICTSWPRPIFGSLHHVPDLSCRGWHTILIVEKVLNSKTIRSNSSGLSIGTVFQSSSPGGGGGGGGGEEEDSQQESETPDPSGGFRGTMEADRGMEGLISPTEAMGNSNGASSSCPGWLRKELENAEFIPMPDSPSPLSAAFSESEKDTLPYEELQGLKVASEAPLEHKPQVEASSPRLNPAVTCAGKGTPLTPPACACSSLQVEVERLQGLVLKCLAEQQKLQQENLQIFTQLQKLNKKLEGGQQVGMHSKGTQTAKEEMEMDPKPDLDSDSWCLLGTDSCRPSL

[11] = biological target: T4, Serine/threonine-protein kinase Nek9 (Homo sapiens); settings: at 1 µM
[12] = biological target: Serine/threonine-protein kinase PLK1 (Homo sapiens) (UniProt P53350); settings: at 0.1 µM
[13] = biological target: Serine/threonine-protein kinase PLK1 (Homo sapiens) (UniProt P53350); settings: at 1 µM
[14] = biological target: T5, Dual specificity protein kinase TTK (Homo sapiens) (UniProt P33981); settings: at 0.1 µM
T5 sequence (whole entry): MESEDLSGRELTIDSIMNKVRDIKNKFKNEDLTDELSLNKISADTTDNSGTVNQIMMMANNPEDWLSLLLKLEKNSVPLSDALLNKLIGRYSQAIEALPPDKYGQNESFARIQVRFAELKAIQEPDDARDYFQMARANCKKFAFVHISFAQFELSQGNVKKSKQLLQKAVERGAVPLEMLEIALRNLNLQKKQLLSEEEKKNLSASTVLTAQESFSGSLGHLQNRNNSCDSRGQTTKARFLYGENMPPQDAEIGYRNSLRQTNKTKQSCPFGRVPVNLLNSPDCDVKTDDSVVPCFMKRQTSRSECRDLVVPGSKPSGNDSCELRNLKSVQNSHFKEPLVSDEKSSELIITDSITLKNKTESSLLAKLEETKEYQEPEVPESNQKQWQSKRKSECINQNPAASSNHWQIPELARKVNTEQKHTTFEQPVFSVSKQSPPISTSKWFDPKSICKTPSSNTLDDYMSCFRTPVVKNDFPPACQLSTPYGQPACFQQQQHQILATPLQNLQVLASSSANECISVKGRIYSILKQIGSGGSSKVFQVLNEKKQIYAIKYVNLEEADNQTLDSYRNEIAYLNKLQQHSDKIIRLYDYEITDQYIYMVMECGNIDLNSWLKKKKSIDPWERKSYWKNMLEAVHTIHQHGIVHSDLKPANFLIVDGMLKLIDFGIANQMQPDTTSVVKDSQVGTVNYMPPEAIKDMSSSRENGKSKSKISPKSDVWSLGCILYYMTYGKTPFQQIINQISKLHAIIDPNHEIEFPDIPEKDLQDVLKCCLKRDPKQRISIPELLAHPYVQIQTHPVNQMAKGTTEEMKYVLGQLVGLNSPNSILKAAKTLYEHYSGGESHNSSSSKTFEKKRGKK

[15] = system: T6, Receptor-type tyrosine-protein kinase FLT3 (Homo sapiens), P36888 [D835Y]; settings: at 1 µM
T6 sequence (whole entry): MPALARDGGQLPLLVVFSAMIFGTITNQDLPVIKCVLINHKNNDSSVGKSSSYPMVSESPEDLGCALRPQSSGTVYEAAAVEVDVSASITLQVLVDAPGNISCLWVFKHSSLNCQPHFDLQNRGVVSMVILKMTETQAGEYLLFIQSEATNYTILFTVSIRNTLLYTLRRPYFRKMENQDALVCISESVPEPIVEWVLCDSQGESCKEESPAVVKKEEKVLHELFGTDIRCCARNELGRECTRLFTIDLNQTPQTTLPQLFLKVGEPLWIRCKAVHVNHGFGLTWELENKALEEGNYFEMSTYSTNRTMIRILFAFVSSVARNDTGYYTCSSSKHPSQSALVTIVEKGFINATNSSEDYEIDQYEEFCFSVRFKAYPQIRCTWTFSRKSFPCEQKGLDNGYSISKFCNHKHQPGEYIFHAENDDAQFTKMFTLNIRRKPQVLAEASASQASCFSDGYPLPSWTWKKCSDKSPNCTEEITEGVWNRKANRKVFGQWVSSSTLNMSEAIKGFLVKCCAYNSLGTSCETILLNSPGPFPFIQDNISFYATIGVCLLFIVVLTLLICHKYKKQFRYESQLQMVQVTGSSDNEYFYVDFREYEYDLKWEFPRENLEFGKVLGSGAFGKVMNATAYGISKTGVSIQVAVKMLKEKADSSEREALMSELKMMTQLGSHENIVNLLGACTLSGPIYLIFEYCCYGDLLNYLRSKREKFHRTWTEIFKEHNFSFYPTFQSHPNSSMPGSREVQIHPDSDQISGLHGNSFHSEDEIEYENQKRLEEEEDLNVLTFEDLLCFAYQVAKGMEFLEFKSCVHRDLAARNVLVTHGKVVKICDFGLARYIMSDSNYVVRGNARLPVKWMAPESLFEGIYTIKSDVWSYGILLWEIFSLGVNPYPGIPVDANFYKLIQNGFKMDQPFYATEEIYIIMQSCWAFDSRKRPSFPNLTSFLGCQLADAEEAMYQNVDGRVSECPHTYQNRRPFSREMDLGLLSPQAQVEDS

[16] = biological target: Vascular endothelial growth factor receptor 3 (Homo sapiens) (UniProt P35916); settings: at 0.1 µM
[17] = biological target: Vascular endothelial growth factor receptor 3 (Homo sapiens) (UniProt P35916); settings: at 1 µM
[18] = biological target: Macrophage colony-stimulating factor 1 receptor (Homo sapiens) (UniProt P07333); settings: at 0.1 µM
[19] = biological target: Macrophage colony-stimulating factor 1 receptor (Homo sapiens) (UniProt P07333); settings: at 1 µM
[20] = biological target: Tyrosine-protein kinase Fyn (Homo sapiens) (UniProt P06241); settings: at 0.1 µM
Sequence of Tyrosine-protein kinase Fyn (Homo sapiens) (P06241 2-537 limits assumed): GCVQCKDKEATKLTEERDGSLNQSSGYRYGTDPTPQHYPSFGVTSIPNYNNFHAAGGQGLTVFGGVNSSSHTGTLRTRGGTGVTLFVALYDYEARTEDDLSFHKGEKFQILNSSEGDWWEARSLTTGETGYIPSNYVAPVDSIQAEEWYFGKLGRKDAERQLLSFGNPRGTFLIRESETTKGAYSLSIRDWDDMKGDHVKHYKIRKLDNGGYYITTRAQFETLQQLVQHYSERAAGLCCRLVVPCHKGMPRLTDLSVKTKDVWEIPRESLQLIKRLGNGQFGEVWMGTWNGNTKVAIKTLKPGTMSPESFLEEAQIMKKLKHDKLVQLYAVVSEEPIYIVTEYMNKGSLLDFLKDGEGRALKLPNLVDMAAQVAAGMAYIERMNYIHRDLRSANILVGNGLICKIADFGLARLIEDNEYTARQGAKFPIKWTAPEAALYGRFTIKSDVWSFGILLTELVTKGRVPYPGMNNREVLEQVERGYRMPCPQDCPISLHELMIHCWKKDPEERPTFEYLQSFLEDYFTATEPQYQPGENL

Sequence of Macrophage colony-stimulating factor 1 receptor (Homo sapiens) (P07333 whole entry): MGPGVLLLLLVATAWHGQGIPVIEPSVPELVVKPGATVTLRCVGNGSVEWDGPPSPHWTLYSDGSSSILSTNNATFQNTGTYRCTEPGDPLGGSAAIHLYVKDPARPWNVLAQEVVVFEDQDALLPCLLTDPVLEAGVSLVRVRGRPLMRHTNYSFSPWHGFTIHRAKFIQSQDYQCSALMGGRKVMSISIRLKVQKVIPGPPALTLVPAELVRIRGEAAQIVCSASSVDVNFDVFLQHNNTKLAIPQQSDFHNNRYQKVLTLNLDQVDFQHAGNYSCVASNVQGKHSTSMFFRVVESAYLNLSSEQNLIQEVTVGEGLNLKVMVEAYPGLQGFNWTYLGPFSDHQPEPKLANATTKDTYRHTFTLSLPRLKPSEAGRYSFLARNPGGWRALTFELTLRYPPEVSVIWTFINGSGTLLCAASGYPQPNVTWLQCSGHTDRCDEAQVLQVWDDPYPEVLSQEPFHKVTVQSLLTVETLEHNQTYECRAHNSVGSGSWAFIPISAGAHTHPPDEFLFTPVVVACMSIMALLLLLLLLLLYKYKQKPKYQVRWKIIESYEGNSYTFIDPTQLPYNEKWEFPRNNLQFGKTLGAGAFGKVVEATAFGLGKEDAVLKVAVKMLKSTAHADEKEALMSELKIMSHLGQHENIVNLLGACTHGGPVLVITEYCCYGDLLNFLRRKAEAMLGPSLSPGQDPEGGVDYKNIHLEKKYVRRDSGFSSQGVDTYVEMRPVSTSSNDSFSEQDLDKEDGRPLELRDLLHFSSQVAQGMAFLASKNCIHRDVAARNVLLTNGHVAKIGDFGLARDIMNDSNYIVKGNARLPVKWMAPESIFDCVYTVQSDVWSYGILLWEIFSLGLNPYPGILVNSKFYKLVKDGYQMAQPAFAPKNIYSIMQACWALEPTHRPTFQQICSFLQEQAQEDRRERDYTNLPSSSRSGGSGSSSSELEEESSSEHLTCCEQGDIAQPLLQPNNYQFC
Sequence of Serine/threonine-protein kinase PLK1 (Homo sapiens) (P53350 whole entry): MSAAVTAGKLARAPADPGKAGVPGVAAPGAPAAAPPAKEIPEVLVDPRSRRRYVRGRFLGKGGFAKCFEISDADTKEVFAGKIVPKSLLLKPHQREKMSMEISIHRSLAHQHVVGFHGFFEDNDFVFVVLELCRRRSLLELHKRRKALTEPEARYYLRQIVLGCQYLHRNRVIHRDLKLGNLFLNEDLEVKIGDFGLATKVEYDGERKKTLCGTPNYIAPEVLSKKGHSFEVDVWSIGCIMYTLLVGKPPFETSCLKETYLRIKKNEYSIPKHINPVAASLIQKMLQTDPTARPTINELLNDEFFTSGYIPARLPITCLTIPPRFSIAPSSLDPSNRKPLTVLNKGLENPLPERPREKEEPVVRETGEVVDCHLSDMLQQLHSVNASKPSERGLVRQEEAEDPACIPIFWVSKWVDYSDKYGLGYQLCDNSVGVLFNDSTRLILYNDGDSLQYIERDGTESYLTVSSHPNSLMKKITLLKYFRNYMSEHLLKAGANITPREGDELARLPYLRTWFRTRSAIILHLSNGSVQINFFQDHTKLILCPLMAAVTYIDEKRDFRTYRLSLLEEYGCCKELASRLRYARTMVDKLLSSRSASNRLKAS
Sequence of Serine/threonine-protein kinase Nek7 (Homo sapiens) (Q8TDX7 whole entry, looked up): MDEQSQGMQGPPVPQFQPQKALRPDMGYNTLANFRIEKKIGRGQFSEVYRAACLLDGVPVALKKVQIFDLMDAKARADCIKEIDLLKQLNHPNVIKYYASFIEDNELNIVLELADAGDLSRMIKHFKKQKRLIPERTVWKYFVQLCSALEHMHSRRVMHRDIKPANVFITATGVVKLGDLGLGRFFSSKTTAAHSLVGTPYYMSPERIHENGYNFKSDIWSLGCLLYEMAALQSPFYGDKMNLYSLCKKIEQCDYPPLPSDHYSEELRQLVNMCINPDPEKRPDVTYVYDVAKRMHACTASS
Sequence of Vascular endothelial growth factor receptor 3 (Homo sapiens) (P35916 whole entry): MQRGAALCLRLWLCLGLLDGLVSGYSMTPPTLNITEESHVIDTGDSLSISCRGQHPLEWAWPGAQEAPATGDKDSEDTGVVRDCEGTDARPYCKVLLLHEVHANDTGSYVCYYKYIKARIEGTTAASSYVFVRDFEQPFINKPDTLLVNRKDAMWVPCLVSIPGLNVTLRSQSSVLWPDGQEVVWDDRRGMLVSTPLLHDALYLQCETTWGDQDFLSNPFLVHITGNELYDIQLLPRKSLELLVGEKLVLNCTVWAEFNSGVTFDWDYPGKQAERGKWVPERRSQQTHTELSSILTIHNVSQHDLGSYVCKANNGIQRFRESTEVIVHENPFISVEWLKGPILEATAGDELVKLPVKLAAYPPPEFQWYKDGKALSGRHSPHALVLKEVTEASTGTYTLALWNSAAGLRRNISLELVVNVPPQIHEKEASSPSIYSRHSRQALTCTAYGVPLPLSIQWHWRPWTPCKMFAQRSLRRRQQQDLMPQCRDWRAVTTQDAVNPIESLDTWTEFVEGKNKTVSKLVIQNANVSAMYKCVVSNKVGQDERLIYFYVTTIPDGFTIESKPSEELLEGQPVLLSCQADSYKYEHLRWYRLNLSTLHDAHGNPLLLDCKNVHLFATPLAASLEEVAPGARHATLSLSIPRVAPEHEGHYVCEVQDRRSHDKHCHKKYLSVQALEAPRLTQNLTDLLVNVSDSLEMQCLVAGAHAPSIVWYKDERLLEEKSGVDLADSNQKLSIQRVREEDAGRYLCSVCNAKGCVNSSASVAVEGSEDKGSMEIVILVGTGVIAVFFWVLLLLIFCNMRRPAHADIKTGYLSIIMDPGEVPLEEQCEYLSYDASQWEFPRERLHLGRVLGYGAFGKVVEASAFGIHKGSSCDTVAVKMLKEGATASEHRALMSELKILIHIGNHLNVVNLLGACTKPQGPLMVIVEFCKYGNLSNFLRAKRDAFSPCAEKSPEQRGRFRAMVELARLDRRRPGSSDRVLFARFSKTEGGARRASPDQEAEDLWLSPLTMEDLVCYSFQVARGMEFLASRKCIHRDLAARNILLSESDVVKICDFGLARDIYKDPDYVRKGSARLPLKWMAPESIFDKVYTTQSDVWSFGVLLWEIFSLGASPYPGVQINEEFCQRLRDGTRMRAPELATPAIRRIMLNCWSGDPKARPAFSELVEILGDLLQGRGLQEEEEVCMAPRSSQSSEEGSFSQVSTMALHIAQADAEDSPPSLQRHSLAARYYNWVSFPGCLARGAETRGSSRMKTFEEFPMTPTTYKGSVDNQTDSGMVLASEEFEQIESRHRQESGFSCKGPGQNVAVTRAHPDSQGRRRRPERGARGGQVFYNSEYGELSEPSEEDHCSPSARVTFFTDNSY
Sequence of Serine/threonine-protein kinase Nek6 (Homo sapiens) (Q9HC98 whole entry): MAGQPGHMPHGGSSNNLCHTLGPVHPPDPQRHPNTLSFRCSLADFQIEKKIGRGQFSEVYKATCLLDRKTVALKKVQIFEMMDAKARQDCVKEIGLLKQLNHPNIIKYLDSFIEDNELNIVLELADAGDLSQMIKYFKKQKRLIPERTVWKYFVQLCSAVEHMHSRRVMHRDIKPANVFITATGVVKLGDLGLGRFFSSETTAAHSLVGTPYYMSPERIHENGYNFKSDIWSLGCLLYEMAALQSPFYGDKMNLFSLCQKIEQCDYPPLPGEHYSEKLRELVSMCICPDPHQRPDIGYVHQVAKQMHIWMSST

| Compound | inhibition [1] | inhibition [2] | inhibition [3] | inhibition [4] | inhibition [5] | inhibition [6] | inhibition [7] | inhibition [8] | inhibition [9] | inhibition [10] | inhibition [11] | inhibition [12] | inhibition [13] | inhibition [14] | inhibition [15] | inhibition [16] | inhibition [17] | inhibition [18] | inhibition [19] | inhibition [20] |
| --- | --- | --- | --- | --- | --- | --- | --- | --- | --- | --- | --- | --- | --- | --- | --- | --- | --- | --- | --- | --- |
| COC(=O)c1cncc(/C=C/c2c(C)cc(O)cc2C)c1 | 8.63% | 1.51% | 3.23% | 4.54% | 3.91% | 0.94% | 4.21% | 2.47% | 1.56% | 2.09% | 3.89% | 1.89% | 1.85% | 6.05% | 1.33% | 4.3% | 2.63% | 6.96% | 37.7% | 3.73% |
| NS(=O)(=O)c1ccc(NC=C2C(=O)Nc3ccc4ncsc4c32)cc1 | 65.4% | 3.02% | 6.96% | 5.94% | 8.12% | 1.57% | 7.78% | 7.6% | 13.9% | 9.07% | 32% | 4.42% | 6.99% | 52.1% | 87.5% | 63.9% | 102% | 47.5% | 85.5% | 5.49% |
